# In the library only some 11% were active in any assay of this set; here they are far more common.
# G9a inh = G9a (human) methyltransferase inhibition; actives 8.8% (n = 350,000); Q96KQ7; Potency, µM (doses to about 102 µM), without a hit: top-dose activity, negative = inhibition, most hits filed as inhibitors; AID 504332; G9a H3K9 monomethylation, AlphaScreen, 2 h; further: on the % scale 0 is the no-effect control and ±100 the full control effect; nearly all actives have a fitted effect of over 75% in size
#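 Methyltransferase reactions run at room temperature for 2 h (20 nM enzyme, 500 nM biotin-H3K9 peptide, 20 uM SAM) after a 15 min compound preincubation; product detected by AlphaScreen beads and anti-H3K9me1 antibody.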
# PLK1 PBD inh = PLK1 (human) polo-box domain binding inhibition; P53350; Plk1 PBD binding of FITC phosphopeptide, fluorescence polarization; Potency, µM, for the others: max response, negative = inhibition, usual class: inhibitors; actives 2.8% (n = 360,000); further: series mostly up to about 57 µM; on the % scale 0 is the no-effect control and ±100 the full control effect; nearly all actives have a fitted effect of over 65% in size
# BAZ2B block = inhibitors of human BAZ2B bromodomain; Q9UIF8; AlphaScreen BAZ2B-H3K14Ac peptide displacement; Potency, µM (top dose mostly 114 µM), inactives show top-dose activity change, negative = inhibition, usual class: inhibitors; actives 4.4% (n = 360,000); AID 504333; further: on the % scale 0 is the no-effect control and ±100 the full control effect; nearly all actives have a fitted effect of over 60% in size
#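 AlphaScreen luminescence quantifies BAZ2B engagement of H3K14Ac peptide; the protein and biotinylated peptide are both at 50 nM final, buffer PBS pH 7.4 with 0.01% Tween-20, all steps at room temperature.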
# HP1b binding inh = blocks HP1-beta chromodomain binding to methylated histone tails; Potency, µM (doses to about 114 µM), for inactives: at the top dose activity change, negative = inhibition, usual class: inhibitors; AlphaScreen HP1-beta / biotin-H3K9me3 peptide binding; P83916; actives 0.56% (n = 390,000); further: nearly all actives have a fitted effect of over 70% in size
#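 AlphaScreen: HP1-beta (50 nM) preformed 30 min with biotin-H3(1-18)K9me3 peptide (50 nM) in PBS pH 7.4, 0.01% Tween-20. Compound added for 30 min at RT, then streptavidin donor/nickel chelate acceptor beads (10 ug/mL) for 30 min.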
# JMJD2A Tudor = inhibitors of human JMJD2A Tudor domain; AlphaScreen JMJD2A-Tudor / H3K4me3 peptide binding; Potency, µM (series often up to 114 µM), inactives show at the highest dose activity change, negative = inhibition, hits mostly inhibitors; actives 4.4% (n = 390,000); further: on the % scale 0 is the no-effect control and ±100 the full control effect; nearly all actives have a fitted effect of over 50% in size
# Target sequence (O75164 whole entry, looked up, the tested form may be a part): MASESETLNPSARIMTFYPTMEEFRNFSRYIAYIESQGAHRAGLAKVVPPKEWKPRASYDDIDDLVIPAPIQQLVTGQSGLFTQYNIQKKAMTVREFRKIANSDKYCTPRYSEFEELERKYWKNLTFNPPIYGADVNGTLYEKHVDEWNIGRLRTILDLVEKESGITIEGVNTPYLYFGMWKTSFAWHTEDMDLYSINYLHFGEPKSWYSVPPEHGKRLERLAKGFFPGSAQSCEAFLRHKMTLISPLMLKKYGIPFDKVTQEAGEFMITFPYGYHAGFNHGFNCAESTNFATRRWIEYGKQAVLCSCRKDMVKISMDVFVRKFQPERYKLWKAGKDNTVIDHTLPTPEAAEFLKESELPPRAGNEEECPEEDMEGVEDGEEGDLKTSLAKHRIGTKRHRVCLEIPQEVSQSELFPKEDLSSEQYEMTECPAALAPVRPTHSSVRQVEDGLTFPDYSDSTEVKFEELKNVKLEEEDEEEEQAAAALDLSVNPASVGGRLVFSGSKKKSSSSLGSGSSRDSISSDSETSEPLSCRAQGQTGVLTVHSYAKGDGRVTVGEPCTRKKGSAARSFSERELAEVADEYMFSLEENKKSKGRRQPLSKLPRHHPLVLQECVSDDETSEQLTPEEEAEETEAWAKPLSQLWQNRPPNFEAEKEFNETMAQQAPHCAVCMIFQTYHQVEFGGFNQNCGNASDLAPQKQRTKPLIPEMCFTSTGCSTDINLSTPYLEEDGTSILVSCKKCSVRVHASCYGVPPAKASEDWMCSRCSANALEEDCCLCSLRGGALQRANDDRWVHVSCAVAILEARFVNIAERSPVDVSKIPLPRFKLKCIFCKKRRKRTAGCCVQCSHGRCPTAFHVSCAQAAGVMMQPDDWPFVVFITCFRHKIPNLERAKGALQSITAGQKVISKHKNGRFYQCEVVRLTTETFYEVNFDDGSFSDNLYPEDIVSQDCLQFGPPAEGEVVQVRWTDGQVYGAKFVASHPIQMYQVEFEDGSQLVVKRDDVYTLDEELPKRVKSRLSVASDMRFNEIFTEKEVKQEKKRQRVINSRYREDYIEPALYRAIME
# VDR inhibitor = vitamin D3 receptor (human) inhibition. P11473. VDR-SRC2-3 peptide fluorescence polarization, 2 h. Potency, µM, for the others: max response, negative = inhibition, hits mostly inhibitors. actives 0.93% (n = 400,000). AID 504847; further: on the % scale 0 is the no-effect control and ±100 the full control effect
#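 FP read-out; VDR + SRC2-3 coactivator peptide; 23 nl compound by pintool; 2 h RT incubation; reagents held at 4 deg C, protected from light.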
# Starred values were filed as active, the others as inactive; ? = inconclusive; . = no result given; [ ] = another dose, or the depositor's remark. The call rests on the fitted dose curve; in most records, active means well fitted curve in the direction sought with a large enough effect; inconclusive means small, poorly fitted or top-dose-only effect, or another doubt; inactive means no such curve, though single readings can be large; an effect the other way counts as inactive or inconclusive. Potency means the concentration at half of the fitted maximal effect.
SMILES,G9a inh,PLK1 PBD inh,BAZ2B block,HP1b binding inh,JMJD2A Tudor,VDR inhibitor
O=c1c(-c2c(O)cc(O)c3c(=O)cc(-c4ccc(O)cc4)oc23)c(-c2ccc(O)cc2)oc2cc(O)cc(O)c12,?,?,28µM*,-22%,50µM*,-21%
COc1cccc(-c2nc(-c3ccccc3)nc(N3CCN(C)CC3)c2C#N)c1,50µM*,-2%,?,-9%,56µM*,-13%
O=C(O)c1cccc(S(=O)(=O)Nc2ccc3oc(=O)sc3c2)c1,?,?,-11%,46%,-21%,89µM*
Cc1ncoc1C(=O)N1CCc2c([nH]c3ccccc23)C1c1ccccc1F (stereo not drawn),40µM*,-6%,50µM*,-13%,?,-2%
COc1ccccc1OCc1nc2ccccc2[nH]1,14%[59 µM],1%,-6%,24%,-4%,10%
COc1ccc(S(=O)(=O)c2c(O)c3ccc(C(=O)NCc4ccc(F)cc4)cc3[nH]c2=O)cc1,8%[59 µM],.,-31%,?,-11%,3%
COc1ccccc1C(=O)Nc1ccc(N2CCCCC2)cc1,50µM*,-9%,?,?,56µM*,-7%
NC(=O)CSc1n[nH]c(-c2ccco2)n1,-3%,-7%,-18%,36%,-1%,-13%
Cc1ccc(C(=O)O)cc1NC(=S)NC(=O)c1ccc(COc2ccccc2)cc1,.,?,50µM*,7%,?,-3%
O=C(O)C(Cc1c[nH]c2ccccc12)N1C(=O)C2C3c4ccccc4C(c4ccccc43)C2C1=O (stereo not drawn),25µM*,-5%,?,18%,-11%,6%
Fc1ccc2cc(-c3ccccc3)ncc2c1,.,-23%,.,32%,-3%,-14%
O=C(CCCN1C(=O)/C(=C\c2ccco2)SC1=S)Nc1ccc2ccccc2c1,25µM*,-15%,?,4%,-27%,-18%
CCOC(=O)N1CCc2[nH]c3ccc(C)cc3c2C1,10µM*,-28%,?,-35%,?,?
CC(C)CNC(=O)NC1(C(F)(F)F)Oc2ccccc2O1,?,1%,0%,35%,-4%,-13%
CCCCc1cc(=O)oc2c(C)c(OCC(=O)N3CCCC3)ccc12,.,-4%,0%,17%,-8%,17%
CCNC(=O)NC(=O)C(C)OC(=O)C1CCN(S(=O)(=O)c2ccc(C)c(C)c2)CC1 (stereo not drawn),?,3%,-1%,32%,-3%,5%
CC(C)C[C@@H](CN1CCCC1CN1C(=S)NC[C@@H]1Cc1ccc(O)cc1)N1C[C@H](Cc2ccc(O)cc2)N(CC2CCCCC2)C1=S (stereo partly drawn),.,19µM*,.,-13%,40µM*,-22%
CCCCNc1c(-c2ccc(OC)c(SC3CCCCC3)c2)nc2cnccn12,23%[2.33 µM],13%,?,27%,?,10%
CCOc1ccccc1NC(=O)C(Sc1ccccc1)c1ccccc1 (stereo not drawn),74%[59 µM],21µM*,39%,48%,-7%[11.4 µM],-19%
Cc1ccccc1C(=O)N1CCN(C(c2ccccc2)c2ccccc2)CC1,-18%[59 µM],-4%,-25%,34%,-22%,-19%
Cc1cc(N2CCOCC2)ccc1/C=C1\NC(=O)N(Cc2ccccc2)C1=O,50µM*,-6%,-29%,36%,-7%,-8%
N#Cc1c(NC(=O)c2cc(C3CC3)on2)sc2c1CCC2,40µM*,27µM*,-10%,-16%,-31%,?
c1cc(C(c2nnnn2C2CCCC2)N2CCOCC2)ccn1 (stereo not drawn),-40%[12.7 µM],-6%,10%,30%,-10%,-10%
O=C1C2C3C=CC(C3)C2C(=O)N1CCN1CCN(Cc2ccc([N+](=O)[O-])cc2)CC1 (stereo not drawn),-4%,21µM*,-13%,21%,?,?
C=CCn1c(SCCN2CCOCC2)nc2c1c(=O)[nH]c(=O)n2C,-34%[12.7 µM],-14%,13%,30%,1%,-5%
SMILES,G9a inh,PLK1 PBD inh,BAZ2B block,HP1b binding inh,JMJD2A Tudor,VDR inhibitor
COc1cccc(C(=O)Nc2cc(Cl)c(O)c(Cl)c2)c1,45µM*,-10%,-24%,21%,-15%,-3%
COc1ccc(N2CCN(c3oc(COc4ccc(Cl)cc4)nc3C#N)CC2)cc1,?,0%,3.5µM*,?,?,2%
Cc1ccccc1Nc1nc(C#N)nc(NC2CCCC2)n1,.,.,.,.,3%,.
O=C(NCC1COc2ccccc2O1)c1cc(S(=O)(=O)N2CCOCC2)ccc1F (stereo not drawn),22µM*,-1%,4%,20%,-14%,6%
CC1(C)O[C@@H]2C[C@H]3[C@H]4C[C@H](F)C5=CC(=O)C=C[C@@]5(C)[C@@H]4[C@H](O)C[C@]3(C)[C@]2(C(=O)CO)O1,17%[21.5 µM],.,.,.,.,-6%
CCC(C)NCCOc1ccc(C)cc1[N+](=O)[O-] (stereo not drawn),11µM*,33%,40µM*,?,0.79µM*,12%
Cc1ccc(C(=O)CSc2nc3ccccc3c(=O)[nH]2)cc1,45µM*,0%,10%,28%,6%,-10%
COc1ccc(C2CC(=O)N(CC(=O)Nc3ccc(C(F)(F)F)cc3)c3ccccc3S2)cc1 (stereo not drawn),1%[59 µM],.,-16%,23%,-14%,9%
O=C(NCCc1nc2ccccc2[nH]1)/C(=C/c1ccco1)NC(=O)c1ccc(Br)cc1,71µM*,2%,-21%,1%,-26%,-2%
CCCc1nc2sc3c(c2c(=O)n1NC(=O)CCC(=O)OC)CCCC3,-30%,-16%,-3%,-16%,-13%,-1%
COc1ccc(CCNc2nc(SCc3cccc(Cl)c3)nc3ccccc23)cc1OC,5%[59 µM],.,-11%,-6%,-19%,12%
CCOC(=O)C1(C)C=C(Nc2cccc(C(=O)O)c2)C(=O)N1c1cccc(C(=O)O)c1 (stereo not drawn),16%[59 µM],.,1%,47%,-6%,-3%
CCOc1ccc(NC(=S)NC(=O)/C=C/c2ccco2)cc1,9%[0.501 µM],-12%,-5%,7%,-19%,-3%
CN1CCN(CCCNC(=O)c2ccc3c(c2)N(Cc2ccccc2)CCS3)CC1,79µM*,2%,-12%,6%,?,-8%
Cc1cccc(C)c1OCC(N)C(C)C (stereo not drawn),3.8µM*,-3%,71µM*,33%,0%,0%
CCOC(=O)c1sc2nc(CN3CCCCC3)nc(Cl)c2c1C,50µM*,-1%,-32%,27%,-8%,-11%
CC(=O)NC(c1cccc(F)c1)c1nc(-c2cccc(C(F)(F)F)c2)cs1 (stereo not drawn),.,-3%,.,.,.,.
Cc1ccc(NC(=O)CSCC(=O)N(C)CC(=O)Nc2cccc3ccccc23)cc1,15%[59 µM],-20%,-9%,-4%,-11%,8%
O=S(=O)(c1ccccc1)c1nc(-c2ccco2)oc1Nc1ccccc1,7.9µM*,6%,?,-6%,-1%,3%
CC(=O)OCC1=C(C(=O)O)N2C(=O)C(NC(=O)COc3ccc(F)cc3)C2SC1 (stereo not drawn),-4%[0.501 µM],?,-36%,-7%,?,7%
